SMILES strings stand for the structures. Several values for one entry are separate records, joined by “and”; a condition that tells them apart may be missing. Equal values may be shown once. Out of some 360,000 compounds screened, about 11,000 (3.1%) were called active. Inconclusive results (about 2%) are left out. The sample holds actives, similar compounds and a random draw of the others, so the mix is not that of the screen. Cut-off read from the data, not from the text of the source: active = fluorescence intensity above about 16000; inconclusive = no clear call, values can overlap the other calls; inactive = below that. More than one record can exist for a structure, and the calls need not agree.

The experiment is described as follows: compound fluorescence in toxin protease inhibitor counterscreen, primary screen, artefact control for toxin protease inhibitor project, biochemical, multiplex microsphere, HTS (AID 624483). To be noted: compound autofluorescence counterscreen, microsphere flow cytometry; stronger effect = higher value.
As for `COc1ccc(CCC(C)N2CCc3ccccc3C2)cc1` (configuration not stated), the fluorescence intensity is 3950 (inactive).
With `COCc1[nH]nc2c1C(C1C=CCCC1)C(C#N)=C(N)O2` (configuration not stated) the figure was 11600 (inactive); with `N=c1c2c3c(sc2ncn1N)CCCCC3`, 19400 (active).
For `O=C(COC(=O)CNC(=O)c1ccco1)Nc1ccc(F)cc1` the value was 3560 (inactive); for `CCN(CC)C(=O)c1ccc(NC(=O)c2sccc2-c2ccccc2)cc1`, 4580 (inactive).
With `CC(=O)Nc1cccc(-c2cc3nc(NCc4cccnc4)n(C)c(=O)c3s2)c1` the figure was 3710 (inactive); with `OC(c1ccccc1)c1nc(/C=C/c2ccc(C(F)(F)F)cc2)cs1` (configuration not stated), 2820 (inactive).
In the case of `Cc1ccnc2nc(C(=O)Nc3nnc(-c4ccccc4)o3)nn12`, the fluorescence intensity was 4840 (inactive).
As for `COc1ccc(NC(=O)C2(C)Cc3c(-c4cccc(NC(C)=O)c4)ccnc3O2)cc1` (configuration not stated), the fluorescence intensity is 3560 (inactive).
For `COC(=O)C1[C@H]2SC(C)(C)C(C(=O)OC)N2C(=O)N1Cc1nc2ccccc2s1` (some centres not stated) the value was 3920 (inactive); for `CC1(C(=O)Nc2cccc3c2CCCC3)CCN1C(=O)CCc1ccc(Cl)cc1Cl` (configuration not stated), 3570 (inactive).
`CC(C)c1cccc(-c2csc(C(O)c3ccccc3)n2)c1` (configuration not stated): the fluorescence intensity was 3800 (inactive).
With `COc1ccc(CC(=O)Nc2sc(Cc3ccccc3)c(C)c2C(N)=O)cc1` the figure was 22200 (active); with `CCc1nc2c(OCCOc3ccccc3)cccn2c1N(C=O)Cc1ccc(OC)cc1`, 3280 (inactive); with `C/C(=N/OC(=O)c1c(-c2c(F)cccc2Cl)noc1C)c1cnccn1`, 3970 (inactive).
As for `CCC(=O)N1Cc2cc(C(=O)NCc3cccc(F)c3)nc(-c3cccc(C4=CCCC4)c3)c2[C@H]1CCO`, the fluorescence intensity was 5960 (inactive).
With `Cc1cccc(NC(=O)N(Cc2cc3cc(C)cc(C)c3[nH]c2=O)CC2COCCO2)c1` (configuration not stated) the figure was 11500 (inactive); with `CC(C)C[C@H]1CNC(=S)N1C[C@H]1CCCN1C[C@H](Cc1ccc(O)cc1)N1C[C@H](Cc2ccc(O)cc2)N(CC2CCCCC2)C1=S`, 6520 (inactive); with `CCOC(=O)[C@H]1Nc2ccc(Cl)cc2[C@@H]2[C@H]1C1CC(c3ccccc31)N2C(=O)OCc1ccccc1` (some centres not stated), 4370 (inactive).
For `Cc1cccc(NS(=O)(=O)c2cccc(C(=O)NNC(=O)c3ccccc3O)c2)c1` the value was 3510 (inactive).
For `CCCC(NS(=O)(=O)c1ccc(OC)cc1)C(=O)O` (configuration not stated) the value was 20900 (active).
For the molecule `CCCNC(=O)COc1coc(CN2CCN(Cc3ccccc3)CC2)cc1=O`, the fluorescence intensity was 5680 (inactive).
With `CC1Cc2ccccc2N1C(=O)CSc1nc2ccccc2o1` (configuration not stated) the figure was 16300 (active); with `CCOC(=O)CN(C(=O)CN1CCOCC1)c1ccc(Br)cc1`, 16500 (active).
With `CCNC(=O)N1CCN(S(=O)(=O)c2ccc3c(c2)OCCCO3)CC1` the figure was 5340 (inactive); with `O=C1c2ccccc2C(c2nc3ccccc3[nH]2)N1c1ccccc1` (configuration not stated), 6040 (inactive).
Regarding `C/C(=N/NC(=O)c1ccncc1)c1ccc2c(c1)OCO2`, the fluorescence intensity is 3750 (inactive).
With `CCOC(=O)C1=CC[C@@H](c2ccccc2)N(S(=O)(=O)c2ccc(C)cc2)[C@H]1c1ccc(CC)cc1`, the fluorescence intensity was 5350 (inactive).
With `O=CNc1cc(-c2ccc(C(=O)N3CCOCC3)cc2)cn2c(-c3ccc(F)cc3)cnc12` the figure was 4100 (inactive); with `NS(=O)(=O)c1ccc(NS(=O)(=O)/C=C/c2ccccc2)cc1`, 7650 (inactive).
For the molecule `Cc1cc(C)c2cc(CN(Cc3nnnn3Cc3ccc(F)cc3)C3CCCC3)c(=O)[nH]c2c1`, the fluorescence intensity was 22000 (active).
For the molecule `Cc1ccc(C(=O)C[n+]2cc(-c3ccccc3)n3c2CCCCC3)cc1`, the fluorescence intensity is 25100 (active) and 2670 (inactive).
As to `O=C(C1CC(=O)N(C2CCCCC2)C1)N1CCN(c2ccccc2)CC1` (configuration not stated), the fluorescence intensity is 5000 (inactive).
For `COc1ccc(C2=NOC3(CC(=O)N(c4ccc(Cl)cc4)C3=O)C2)c(OC)c1` (configuration not stated) the value was 20500 (active); for `O=C(CN1C(=O)NC2(CCCCCC2)C1=O)Nc1ccc([N+](=O)[O-])cc1`, 3160 (inactive).
Take `CCOC(=O)Nc1ccc2c(c1)N(C(=O)CCN1CCN(CCO)CC1)c1ccccc1CC2`: the fluorescence intensity is 5290 (inactive).
Regarding `CCOC(=O)c1cc(C)sc1NC(=O)C1CCC1`, the fluorescence intensity was 20200 (active).
On to `Cn1cccc1Cc1nnc(SCC(=O)NCCc2ccccc2)n1-c1ccc(F)cc1`, for which the fluorescence intensity is 5310 (inactive).
For `CC(C)NC(=O)C(=O)NCCN1CCN(S(=O)(=O)c2ccc(Cl)cc2)CC1` the value was 10600 (inactive); for `CCOC(=O)c1c(CN2CCOCC2)n(-c2ccccc2)c2ccc(O)cc12`, 16500 (active); for `O=C(NC(=S)Nc1ccc(NC(=O)c2cccs2)cc1)c1ccc([N+](=O)[O-])cc1`, 8970 (inactive).
With `CN1C(=O)C2(OCCCO2)c2cc(Cl)ccc21` the figure was 3420 (inactive); with `CC1=C(C(=O)N(C(C)C)C(C)C)CC(CC(=O)NCCCCc2ccccc2)C(=O)N1CCC1=CCCCC1` (configuration not stated), 5390 (inactive).
With `O=C(CP(=O)(c1ccccc1)c1ccccc1)N1CCOCC1` the figure was 4810 (inactive); with `CCCC/C=C/c1cccc2nncn12`, 3130 (inactive).
On to `Oc1c(Cl)cc(Cl)cc1/C=N/c1ncn[nH]1`, for which the fluorescence intensity is 4010 (inactive).
In the case of `Fc1ccc2nc(-c3ccccc3)nc(SCc3nnc(-c4ccccc4)o3)c2c1`, the fluorescence intensity is 4280 (inactive).
Take `CCC(=O)N1CCCC1(C)C(=O)Nc1ccc2c(c1)CCN2C(C)=O` (configuration not stated): the fluorescence intensity was 4080 (inactive).
For `COc1ccccc1-c1cc2nc(NCc3cccc(Cl)c3)ccn2n1` the value was 3660 (inactive); for `COc1ccc(C(=O)NCc2nnc(SCCOc3ccccc3)n2C)cc1`, 5100 (inactive); for `CCOC(=O)c1ccc(COC(=O)CCc2nc(-c3ccccc3)c(-c3ccccc3)o2)cc1`, 16400 (active).
As for `COc1ccc(Cl)cc1S(=O)(=O)Nc1cccc(C(=O)O)c1`, the fluorescence intensity was 22100 (active).
With `CCOc1cc2[nH]c(=S)n(CCCN3CCCC3=O)c(=O)c2cc1OCC` the figure was 5800 (inactive).
In the case of `Oc1ccc2nc(Cc3ccccc3)[nH]c2c1`, the fluorescence intensity was 4090 (inactive).
As to `CC(=O)c1c(C)n([O-])c2ccccc2[n+]1=O`, the fluorescence intensity is 23100 (active).
Take `CCCCn1c(SCC(=O)N2CCOCC2)nc2c1c(=O)n(C)c(=O)n2C`: the fluorescence intensity was 5590 (inactive).
For `O=S1(=O)CC(N2CCN(CCO)CC2)CN1Cc1cn(Cc2cccc(Cl)c2)nn1` (configuration not stated) the value was 5760 (inactive); for `COc1ccccc1CC1(C)C(=O)Nc2ccc(OC(F)(F)F)cc21` (configuration not stated), 3460 (inactive).
With `OC[C@@H]1CN(C2CCCC2)C[C@H](n2cnc3c(NC4CCC4)ncnc32)O1` the figure was 2860 (inactive); with `CC1(C(=O)NCc2ccc3c(c2)OCO3)CCN1C(=O)Cc1cccs1` (configuration not stated), 3670 (inactive).
As to `CCc1oc(-c2ccc(OC)cc2)c(C(=O)OCCCCCO)c1C(C)OCCO` (configuration not stated), the fluorescence intensity was 5030 (inactive).
Take `CCOC(=O)CSc1nnc(CNC(=O)c2cccs2)n1-c1ccccc1`: the fluorescence intensity was 24300 (active).
For `COc1ccccc1CN1CCCC(N2CCN(c3ccc(F)cc3)CC2)C1` (configuration not stated) the value was 4030 (inactive).
For `CCOC(=O)c1ccc2c(c1)nc(SCC(=O)NC(C)C)n2CC` the value was 19400 (active); for `Cc1ccc(Nc2cc(=O)n(C3CCCCC3)c(=O)[nH]2)cc1C`, 3080 (inactive).
For the molecule `COc1ccc(CC(=O)NCc2nnc(SCC(=O)Nc3nccs3)n2C)cc1`, the fluorescence intensity is 4710 (inactive).
With `Cc1ccc(NC2CCCN(C(=O)CCc3cn[nH]c3)C2)cc1C` (configuration not stated) the figure was 4290 (inactive); with `FC(F)(F)c1nnc2c3ccccc3c(Cl)nn12`, 3190 (inactive); with `O=S1(=O)CC(N2CCN(CCO)CC2)CN1C1CCCC1` (configuration not stated), 5290 (inactive).
For `Cc1ccccc1-c1ccc(Nc2ccc(C(=O)N3CCOCC3)cc2)nn1` the value was 16400 (active); for `Cc1ccc(F)cc1NC(=O)c1cccc(N(C)C)c1`, 23300 (active); for `CCc1nc2ccc(C(=O)NCc3ccc(OC)cc3)cn2c1N(CC)Cc1cccc(Br)c1`, 4320 (inactive).
Regarding `O=C(Nc1cccc(OCC(=O)N2CCOCC2)c1)C1CCCCC1`, the fluorescence intensity was 23600 (active).
For `COc1ccc(C(=O)Nc2c(N)nc(SCC(=O)N3CCC(C)CC3)[nH]c2=O)cc1OC` the value was 4500 (inactive); for `COC(=O)c1ccc(CNC(=O)C2CCC(=O)N(Cc3ccccn3)C2)cc1` (configuration not stated), 4790 (inactive).
For `CC1(C)CC(O)C(CCC(O)c2ccccc2)C(C)(C)N1` (configuration not stated) the value was 2520 (inactive).
With `CC[C@]12c3[nH]c4cc(CCC(=O)N(C)C)ccc4c3CCN1C(=O)[C@@H](CC(=O)NCCCn1ccnc1)C[C@@H]2C(=O)N1CCN(C(=O)C2CC2)CC1` the figure was 3900 (inactive); with `CC(=O)NC(c1ccccc1)c1nc(-c2cccc(C(C)C)c2)cs1` (configuration not stated), 3400 (inactive).
For `CCOn1c(SC(C)C)nc2ccccc2c1=O`, the fluorescence intensity is 10100 (inactive).
With `O=C1CCC(C(=O)N2CCC(O)(c3ccccc3)CC2)CN1CCc1ccccc1` (configuration not stated) the figure was 5620 (inactive); with `COc1ccc(C(NC(=O)C2CCN(CCCc3ccccc3)CC2)c2cccs2)cc1` (configuration not stated), 3340 (inactive); with `O=S1(=O)C[C@@H](N2CCN(CCO)CC2)[C@H](COCc2ccccc2)N1`, 4260 (inactive).
For `O=C(Cc1ccccc1)N/N=C/c1ccc(Cl)cc1Cl` the value was 23400 (active).
`CN(C)S(=O)(=O)c1ccc(C(=O)NCCN=C2NS(=O)(=O)c3ccccc32)cc1`: the fluorescence intensity is 3720 (inactive).
With `O=C(CCC(=O)Nc1ccccc1)N/N=C/c1ccccc1F` the figure was 2560 (inactive).
For `CCOC(=O)C1=C(CCc2ccccc2)NC(=O)NC1c1ccc2ccccc2c1` (configuration not stated) the value was 3820 (inactive).
For `Cc1scc(C(=O)NNC(=S)NCC(C)C)c1C`, the fluorescence intensity was 2420 (inactive).
For `Cc1cn([C@H]2C[C@H](O)[C@@H](/C=C/C(=O)NCCCc3ccccc3)O2)c(=O)[nH]c1=O` the value was 4330 (inactive); for `CCn1c(CNC(=O)c2cc(OC)c(OC)c(OC)c2)cc2cc(C)ccc21`, 3780 (inactive).
For `CN(C)/C=C(\C#N)C(=O)c1cccnc1Oc1ccc(F)cc1F` the value was 24800 (active).
With `Cc1ccc2c(=O)oc(N(C)C)nc2c1`, the fluorescence intensity is 2560 (inactive).
For `CN(C)C1CN(Cc2cn(Cc3ccccc3)nn2)S(=O)(=O)C1` (configuration not stated) the value was 4320 (inactive).
For the molecule `CCOc1ccccc1NC(=O)c1cccnc1`, the fluorescence intensity was 3020 (inactive).
In the case of `COc1ccc(NC(=O)CN(C)S(=O)(=O)c2ccccc2)cc1OC`, the fluorescence intensity was 16600 (active).
With `COc1ccccc1C1=CC(=O)CCC1` the figure was 3790 (inactive); with `COc1ccc2c(Cl)c(-c3nnco3)sc2c1`, 3460 (inactive); with `O=C(Nc1ccccc1C(=O)O)c1ccc(N2C(=O)C3CC=CCC3C2=O)cc1` (configuration not stated), 4170 (inactive).

Source of the values: PubChem BioAssay AID624483 (NMMLSC, 2012).
